# Test results as given in article PMC7826789 (International Journal of Molecular Sciences, 2021).
# Test system: EGFR
row,SMILES,Kinases covered
1,COc1cc2ncnc(Nc3ccc(F)c(Cl)c3)c2cc1O[C@H]1CC[C@H](N)CC1 [BIBW3133BS],EGFR
2,C#Cc1cccc(Nc2ncnc3cc(OC)c(OC4CCN(C)CC4)cc23)c1 [BI00007366],EGFR
3,COc1cc2ncnc(Nc3cccc(Cl)c3F)c2cc1O[C@H]1CC[C@H]([C@@H]2NCCNC2=O)CC1 [BI00133844],EGFR
4,O=C(Nc1cccc(-c2nn3ncccc3c2-c2ccnc(Nc3cccnc3)n2)c1)c1c(F)cccc1F [GSK312879],EGFR
5,Cl.O=S1CCN(Cc2ccc(-c3ccc4ncnc(Nc5ccc(OCc6ccccc6)c(F)c5)c4c3)o2)CC1 [GW576924A],EGFR
6,Fc1cccc(COc2ccc(Nc3ncncc3C#Cc3ccccc3)cc2Cl)c1 [GW651576X],EGFR
7,COc1cc2ncnc(Nc3cccc(Cl)c3F)c2cc1O[C@H]1CC[C@@]2(CC1)NCCNC2=O [BI00113608],EGFR
8,Cl.O=C(O[C@H]1CN[C@H](C#Cc2cc3ncnc(Nc4ccc5c(cnn5Cc5ccccc5)c4)c3s2)C1)N1CCOCC1 [GSK200398A],EGFR

# Test system: ERBB2
row,SMILES,Kinases covered
1,COc1cc2ncnc(Nc3ccc(F)c(Cl)c3)c2cc1O[C@H]1CC[C@H](N)CC1 [BIBW3133BS],ERBB2
2,C#Cc1cccc(Nc2ncnc3cc(OC)c(OC4CCN(C)CC4)cc23)c1 [BI00007366],ERBB2
3,COc1cc2ncnc(Nc3cccc(Cl)c3F)c2cc1O[C@H]1CC[C@H]([C@@H]2NCCNC2=O)CC1 [BI00133844],ERBB2
4,O=C(Nc1cccc(-c2nn3ncccc3c2-c2ccnc(Nc3cccnc3)n2)c1)c1c(F)cccc1F [GSK312879],ERBB2
5,Cl.O=S1CCN(Cc2ccc(-c3ccc4ncnc(Nc5ccc(OCc6ccccc6)c(F)c5)c4c3)o2)CC1 [GW576924A],ERBB2
6,CN(C)c1cc2c(Nc3ccc4c(cnn4Cc4ccccc4)c3)ncnc2cn1 [GW282974X],ERBB2
7,COc1cc2ncnc(Nc3cccc(Cl)c3F)c2cc1O[C@H]1CC[C@@]2(CC1)NCCNC2=O [BI00113608],ERBB2
8,Cl.O=C(O[C@H]1CN[C@H](C#Cc2cc3ncnc(Nc4ccc5c(cnn5Cc5ccccc5)c4)c3s2)C1)N1CCOCC1 [GSK200398A],ERBB2

# Test system: ERBB4
row,SMILES,Kinases covered
1,COc1cc2ncnc(Nc3ccc4c(cnn4Cc4ccccc4)c3)c2cc1OC.Cl [GW282449A],ERBB4
2,COc1cc2ncnc(Nc3cccc(Cl)c3F)c2cc1O[C@H]1CC[C@H]([C@@H]2NCCNC2=O)CC1 [BI00133844],ERBB4
3,O=C(Nc1cccc(-c2nn3ncccc3c2-c2ccnc(Nc3cccnc3)n2)c1)c1c(F)cccc1F [GSK312879],ERBB4
4,CN(C)c1cc2c(Nc3ccc4c(cnn4Cc4ccccc4)c3)ncnc2cn1 [GW282974X],ERBB4
5,Cl.c1ccc(Cc2nc3ccc(Nc4ncnc5ccccc45)cc3[nH]2)cc1 [GR269666A],ERBB4
6,Cl.O=C(O[C@H]1CN[C@H](C#Cc2cc3ncnc(Nc4ccc5c(cnn5Cc5ccccc5)c4)c3s2)C1)N1CCOCC1 [GSK200398A],ERBB4

# Test system: FLT1
row,SMILES,Kinases covered
1,CCS(=O)(=O)c1ccc(OC)c(Nc2ncc(-c3cccc(OC)c3)o2)c1 [GW580509X],FLT1
2,O=C(Nc1ccccc1)Nc1cccc(Oc2ccc3nccn3n2)c1 [TPKI-39],FLT1
3,CCn1cc(-c2ccnc3[nH]c(-c4cccc(CN(C)C)c4)cc23)c(-c2ccc(NC(=O)N(C)C)cc2)n1 [GSK1070916],FLT1
4,CCS(=O)(=O)c1ccc(OC)c(Nc2ncc(-c3cccc(F)c3)o2)c1 [GW621970X],FLT1

# Test system: GAK
row,SMILES,Kinases covered
1,COc1cc2ncnc(Nc3ccc(F)c(Cl)c3)c2cc1O[C@H]1CC[C@H](N)CC1 [BIBW3133BS],GAK
2,COc1cc(Nc2ccnc3ccc(Br)cc23)cc(OC)c1OC [CA93.0],GAK
3,C#Cc1cccc(Nc2ncnc3cc(OC)c(OC4CCN(C)CC4)cc23)c1 [BI00007366],GAK
4,O=C(O)/C=C/C(=O)O.OCCCNc1nccc(-c2c(-c3ccc(F)cc3)nn3cc(C(F)(F)F)ccc23)n1 [GW569293E],GAK
5,CCCc1cc(N2CCCN(C)CC2)nc2sc3c(N)ncnc3c12 [BI00604564],GAK

# Test system: GSK3A
row,SMILES,Kinases covered
1,O=C(Nc1n[nH]c2nc(-c3nccs3)c(Br)cc12)C1CCCC1 [SB-742609],GSK3A
2,CCC(NN(C)C)=C1C(=O)Nc2ccc(C(C)=O)cc21 [BI00036838],GSK3A
3,COc1ccc(CSc2nnc(-c3ccc4ncsc4c3)o2)cc1C(F)(F)F [TPKI-91],GSK3A
4,COc1cccc(-n2ncc3c(N/N=C/c4ccncc4)ncnc32)c1 [GW784752X],GSK3A
